# Data taken from PubChem BioAssay (Tox21).
# “And” between values parts separate entries of the source, which are not always exact repeats. Equal entries are not always repeated. Records with an inconclusive call do not appear. A call without a number means that no potency is given here. Some compounds were tested as several samples or in several runs, with calls that do not always agree. The source made the active and inactive calls. Unless noted, calls come from the whole dose curve; as a rule, active = well fitted curve in the direction sought with a large enough effect in the repeat runs; inconclusive = weak or mixed curves; inactive = no such curve, though single readings can be large; an effect the other way counts as inactive or inconclusive.
# Legend:
# [1] = qHTS assay to identify small molecule antagonists of the estrogen receptor beta (ER-beta) signaling pathway - cell viability counter screen (AID 1259382);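 note: HEK293T cells carrying ER-beta-UAS-bla reporter stimulated with estradiol; series mostly up to about 92 µM; nearly all actives have a fitted effect of over 55% in size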
# Method in brief: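 Cells: ER-beta-UAS-bla HEK293T, 2,000/well, 2% CS-FBS, 6 hr settle. Cpd + E2 (1nM final), 16 hr, 37C/5% CO2. Bla FRET substrate 2 hr RT, then CellTiter-Glo 30 min RT, luminescence.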
# [2] = biological target: Estrogen receptor (Homo sapiens) (UniProt P03372); assay: qHTS assay to identify small molecule agonists of the estrogen receptor alpha (ER-alpha) signaling pathway in the presence of an antagonist (AID 1259383; calls by dose curve; note: top concentration of the series differs between compounds; nearly all actives have a fitted effect of over 15% in size)
# Estrogen receptor (Homo sapiens), sequence (P03372 whole entry, looked up): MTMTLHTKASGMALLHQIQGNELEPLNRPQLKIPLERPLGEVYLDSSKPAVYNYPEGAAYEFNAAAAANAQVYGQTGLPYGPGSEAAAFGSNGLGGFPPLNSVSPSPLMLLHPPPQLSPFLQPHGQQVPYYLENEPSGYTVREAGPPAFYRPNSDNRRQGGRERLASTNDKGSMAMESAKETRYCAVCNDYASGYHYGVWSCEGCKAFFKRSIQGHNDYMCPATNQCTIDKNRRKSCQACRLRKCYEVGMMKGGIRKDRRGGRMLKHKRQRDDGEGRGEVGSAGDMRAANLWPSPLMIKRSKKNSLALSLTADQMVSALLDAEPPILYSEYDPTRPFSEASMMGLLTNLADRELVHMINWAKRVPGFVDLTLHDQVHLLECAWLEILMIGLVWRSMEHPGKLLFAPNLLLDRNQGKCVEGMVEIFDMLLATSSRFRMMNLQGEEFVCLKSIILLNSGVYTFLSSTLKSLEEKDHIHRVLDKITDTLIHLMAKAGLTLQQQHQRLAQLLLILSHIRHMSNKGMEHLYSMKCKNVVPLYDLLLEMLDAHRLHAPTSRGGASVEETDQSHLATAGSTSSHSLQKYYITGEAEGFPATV
# Method in brief: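 VM7Luc4E2, endog. ER-alpha + 4×ERE-luc; charcoal-stripped FBS, phenol red-free, 5 d; 24hr plating; +10.0nM ICI-182,780 (final); cpds 15 conc, 22hr, 37C/5% CO2; ONE-Glo luminescence.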
# [3] = qHTS assay to identify small molecule agonists or antagonists of the thyroid stimulating hormone receptor (TSHR) signaling pathway - wild type cell line counter screen (AID 1259384; calls by dose curve)
# Method in brief: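 Wild-type Hek293 cells, 800/well, 18 h at 37C, then compound with Ro20-1724 for 30 min RT. cAMP by HTRF (cAMP-d2/anti-cAMP cryptate), 1 h RT, fluorescence read. 15 concentrations, triplicates.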
# [4] = biological target: Thyrotropin receptor (Homo sapiens) (UniProt P16473); assay: qHTS assay to identify small molecule antagonists of the thyroid stimulating hormone receptor (TSHR) signaling pathway (AID 1259385; calls by dose curve; note: nearly all actives have a fitted effect of over 20% in size)
# Thyrotropin receptor (Homo sapiens), sequence (P16473 whole entry, looked up): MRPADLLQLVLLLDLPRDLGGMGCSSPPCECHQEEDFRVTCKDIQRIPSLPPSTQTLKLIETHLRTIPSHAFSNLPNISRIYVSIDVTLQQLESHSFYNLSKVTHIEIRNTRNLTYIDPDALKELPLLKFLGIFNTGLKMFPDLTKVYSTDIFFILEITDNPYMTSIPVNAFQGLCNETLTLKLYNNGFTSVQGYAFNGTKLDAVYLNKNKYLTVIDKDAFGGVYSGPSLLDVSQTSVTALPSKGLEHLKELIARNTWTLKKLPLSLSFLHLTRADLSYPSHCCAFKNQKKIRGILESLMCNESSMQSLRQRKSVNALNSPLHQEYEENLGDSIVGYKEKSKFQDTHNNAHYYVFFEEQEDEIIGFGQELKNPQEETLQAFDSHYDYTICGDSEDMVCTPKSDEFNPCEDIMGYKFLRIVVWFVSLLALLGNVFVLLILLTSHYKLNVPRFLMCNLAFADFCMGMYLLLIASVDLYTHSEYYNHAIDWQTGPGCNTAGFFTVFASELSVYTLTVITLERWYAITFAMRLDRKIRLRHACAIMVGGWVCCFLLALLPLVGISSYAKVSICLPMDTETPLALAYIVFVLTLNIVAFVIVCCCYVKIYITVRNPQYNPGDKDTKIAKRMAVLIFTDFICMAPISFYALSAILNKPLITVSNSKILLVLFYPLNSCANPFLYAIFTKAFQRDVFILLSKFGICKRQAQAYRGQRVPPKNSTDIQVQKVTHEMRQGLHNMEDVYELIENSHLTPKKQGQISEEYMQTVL
# Method in brief: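 TSHR-HEK293 cells (800/well) plated 18 h, then compounds with Ro20-1724 and TSH at 1.5 ng/mL final, 30 min at room temperature. cAMP quantified by HTRF (cAMP-d2/anti-cAMP-cryptate, 1 h); 15 concentrations in triplicate.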
# [5] = qHTS assay to identify small molecule agonists of the estrogen receptor alpha (ER-alpha) signaling pathway in the presence of an antagonist - cell viability counter screen (AID 1259386);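 note: cells exposed to compounds for 22 h at 37 °C before the viability read; nearly all actives have a fitted effect of over 30% in size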; note: potency is the fitted concentration of half-maximal effect; for activity change, negative = cytotoxicity: series mostly up to about 92 µM
# Method in brief: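 VM7Luc4E2, stripped-serum pre-culture 5 d; 24hr plating; +ICI-182,780 10.0nM final; cpds 15 conc, 22hr, 37C/5% CO2; CellTiter-Fluor added at 21hr, fluorescence 1hr later.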
# [6] = biological target: Progesterone receptor (Homo sapiens) (UniProt P06401); assay: qHTS assay to identify small molecule antagonists of the progesterone receptor (PR) signaling pathway (AID 1346795; active = well fitted inhibition curve with a large enough effect in the signal ratio in the repeat runs, not every such curve was filed as active; the % refers to the signal ratio; note: potency is the fitted concentration of half-maximal effect)
# Progesterone receptor (Homo sapiens), sequence (P06401 whole entry, looked up): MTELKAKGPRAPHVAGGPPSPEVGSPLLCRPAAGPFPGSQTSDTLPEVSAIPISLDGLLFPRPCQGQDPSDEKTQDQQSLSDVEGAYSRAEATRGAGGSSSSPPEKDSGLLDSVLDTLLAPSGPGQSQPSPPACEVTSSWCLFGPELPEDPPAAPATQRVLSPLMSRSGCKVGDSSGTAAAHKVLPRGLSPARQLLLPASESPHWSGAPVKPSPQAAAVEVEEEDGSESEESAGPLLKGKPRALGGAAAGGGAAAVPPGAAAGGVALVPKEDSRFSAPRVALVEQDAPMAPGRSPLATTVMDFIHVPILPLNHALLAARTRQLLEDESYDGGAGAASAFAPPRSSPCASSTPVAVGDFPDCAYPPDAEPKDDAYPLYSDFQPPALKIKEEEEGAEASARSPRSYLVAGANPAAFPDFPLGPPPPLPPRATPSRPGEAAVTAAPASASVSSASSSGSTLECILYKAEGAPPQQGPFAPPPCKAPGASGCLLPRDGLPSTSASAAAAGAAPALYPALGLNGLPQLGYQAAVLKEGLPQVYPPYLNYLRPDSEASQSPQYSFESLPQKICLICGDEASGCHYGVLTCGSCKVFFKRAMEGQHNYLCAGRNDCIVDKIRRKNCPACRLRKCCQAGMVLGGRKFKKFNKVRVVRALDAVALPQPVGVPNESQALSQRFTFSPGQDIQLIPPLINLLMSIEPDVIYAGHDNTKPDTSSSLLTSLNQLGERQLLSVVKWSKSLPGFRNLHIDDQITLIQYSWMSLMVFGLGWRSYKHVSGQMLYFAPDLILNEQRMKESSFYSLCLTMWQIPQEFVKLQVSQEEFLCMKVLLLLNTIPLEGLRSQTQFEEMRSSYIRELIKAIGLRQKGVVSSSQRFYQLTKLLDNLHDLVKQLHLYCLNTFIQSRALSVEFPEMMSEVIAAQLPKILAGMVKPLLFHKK
# Method in brief: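 Antagonist mode: compounds tested against 1 nM (final) promegestone stimulation in HEK293T cells expressing PR-UAS-bla reporter, 16 hr at 37C, 5% CO2; beta-lactamase activity detected via B/G FRET substrate after 2 hr at room temperature.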
# [7] = qHTS assay to identify small molecule antagonists of the progesterone receptor (PR) signaling pathway - cell viability counter screen (AID 1346798); note: nearly all actives have a fitted effect of over 50% in size; note: potency is the fitted concentration of half-maximal effect; for activity change, negative = cytotoxicity: series mostly up to about 92 µM
# Method in brief: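 Counter screen for cytotoxicity: viability of PR-UAS-bla HEK293T cells was measured with CellTiter-Glo luminescence following 16 hr compound exposure in the presence of R5020.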
# [8] = qHTS assay to identify small molecule agonists of the progesterone receptor (PR) signaling pathway - cell viability counter screen (AID 1346799; calls by dose curve; note: nearly all actives have a fitted effect of over 45% in size)
# Method in brief: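 Cells (PR-UAS-bla HEK293T) are plated at 3,000/well in 2% charcoal-stripped FBS medium, rested 6 hr, dosed and incubated 16 hr at 37C. CellTiter-Glo is then added and luminescence measured after 30 min at room temperature.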
# [9] = qHTS assay to identify small molecule antagonists of the TGF-beta/Smad signaling pathway - cell viability counter screen (AID 1346824); note: nearly all actives have a fitted effect of over 50% in size
# Method in brief: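 SBE-bla HEK 293T cells, incubated overnight, then compound plus 0.25 ng/mL TGF-beta1 (stock added) for 5 hr at 37 C. Viability was read in the same wells by CellTiter-Glo luminescence after 30 min at room temperature.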
# [10] = biological target: Progesterone receptor (Homo sapiens) (UniProt P06401); assay: qHTS assay to identify small molecule agonists of the progesterone receptor (PR) signaling pathway (AID 1346784; calls by dose curve; note: nearly all actives have a fitted effect of over 30% in size; note: potency is the fitted concentration of half-maximal effect)
# Method in brief: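 Cells (PR-UAS-bla HEK 293T, GripTite) were plated in assay medium containing 2% charcoal-stripped FBS and incubated 6 hr. Test compounds in DMSO were added for 16 hr at 37C. FRET substrate was then loaded for 2 hr at room temperature before fluorescence reading.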
SMILES,Potency [1],Potency [2],outcome [3],Potency [4],Potency [5],Potency [6],Potency [7],Potency [8],Potency [9],Potency [10],activation [10],"activity change, negative = cytotoxicity [5]","activity change, negative = inhibition [6]","activity change, negative = cytotoxicity [7]","activity change, negative = cytotoxicity [8]"
O=C(O)c1cc(O)c(O)c(O)c1,inactive,inactive,inactive,inactive,55 µM (active),inactive,inactive,inactive,inactive,–,–,–,–,–,–
O=C(O)c1cc(=O)c2c(OCC(O)COc3cccc4oc(C(=O)O)cc(=O)c34)cccc2o1,inactive,inactive,inactive,inactive,inactive,inactive,inactive,inactive,inactive,–,–,–,–,–,–
O=[N+]([O-])c1ccc(/C=C/c2ccc([N+](=O)[O-])cc2S(=O)(=O)O)c(S(=O)(=O)O)c1,inactive,inactive,–,–,inactive,inactive,inactive,inactive,inactive,–,–,–,–,–,–
CCc1ccc(CCOc2ccc(CC3SC(=O)NC3=O)cc2)nc1 (stereo unspecified),inactive,inactive,–,–,inactive,–,–,inactive,inactive,inactive,–,–,–,–,–
Cc1ccc(S(N)(=O)=O)cc1,inactive,–,inactive,inactive,inactive,inactive,inactive,inactive,inactive,inactive,–,–,–,–,–
CCCCCC1=CCCC1=O,inactive,inactive,inactive,inactive,inactive,inactive,inactive,inactive,inactive,–,–,–,–,–,–
CCCCCC/C(C=O)=C\c1ccccc1,inactive,–,inactive,inactive,inactive,inactive,inactive,inactive,inactive,–,–,–,–,–,–
Nc1cc([N+](=O)[O-])ccc1O,inactive,–,inactive,–,43.3 µM (active) and 27.2 µM (active),inactive,inactive,inactive,inactive,–,–,–,–,–,–
O=C(O)[C@H](O)[C@@H](O)[C@H](O)[C@H](O)CO,inactive,–,–,–,inactive,inactive,inactive,inactive,inactive,2.43 µM (active),-0.268% [at 3.27 µM] (inactive),–,–,–,–
Cc1occc(=O)c1O,inactive,–,inactive,inactive,inactive,inactive,inactive,inactive,inactive,inactive,–,–,–,–,–
OCC(CO)(CBr)CBr,inactive,–,inactive,inactive,inactive,inactive,inactive,inactive,inactive,inactive,–,–,–,–,–
CC1=CC(=O)NS(=O)(=O)O1,inactive,–,inactive,inactive,inactive,inactive,inactive,inactive,inactive,inactive,–,–,–,–,–
COCCCOc1ccnc(CS(=O)c2nc3ccccc3[nH]2)c1C (stereo unspecified),inactive,–,inactive,inactive,inactive,60.9 µM (active) and inactive,inactive,–,inactive,inactive,–,–,–,–,–
Cc1cccnc1,inactive,–,inactive,inactive,inactive,inactive,inactive,inactive,inactive,–,–,–,–,–,–
CCCC(C)=O,inactive,–,–,–,inactive,inactive,inactive,inactive,inactive,–,–,–,–,–,–
Nc1ccccc1[N+](=O)[O-],inactive,–,inactive,–,inactive,inactive,inactive,inactive,inactive,–,–,–,–,–,–
O=c1[nH]nnc2ccccc12,inactive,–,inactive,inactive,inactive,inactive,inactive,inactive,inactive,inactive,–,–,–,–,–
CC1CCC(C(C)C)C(O)C1 (stereo unspecified),inactive,–,inactive,inactive,inactive,inactive,inactive,inactive,inactive,–,–,–,–,–,–
N[C@@H](Cc1cc(I)c(Oc2cc(I)c(O)c(I)c2)c(I)c1)C(=O)O,inactive,–,inactive,inactive,inactive,inactive,inactive,–,inactive,–,–,–,–,–,–
CN(C)CCC(c1ccc(Cl)cc1)c1ccccn1 (stereo unspecified),–,–,inactive,inactive,inactive,inactive,54.6 µM (active),–,inactive,inactive,–,–,–,–,–
O=C(O)c1cc(C(=O)O)cc(S(=O)(=O)O)c1,inactive,–,inactive,inactive,inactive,inactive,inactive,inactive,inactive,inactive,–,–,–,–,–
CSCCC=O,inactive,–,–,–,inactive,inactive,inactive,inactive,inactive,–,–,–,–,–,–
NNc1nncc2ccccc12,inactive,–,inactive,inactive,–,61.1 µM (active),–,–,inactive,–,–,-0.882% [at 19 µM] (inactive),9.77% [at 18.9 µM] (inactive),-14.1% [at 18.9 µM] (inactive),-14.8% [at 19 µM] (inactive)
COc1ccc(Cl)cc1C(=O)NCCc1ccc(S(=O)(=O)NC(=O)NC2CCCCC2)cc1,inactive,–,inactive,inactive,inactive,inactive,inactive,inactive,inactive,inactive,–,–,–,–,–
COc1ccc2cc([C@H](C)C(=O)O)ccc2c1,inactive,–,inactive,inactive,inactive,inactive,inactive,inactive,inactive,inactive,–,–,–,–,–
